# Measured values from the supplement of paper PMC11417369.
# ± gives the standard deviation of the averaged measurements. Over roughly 25,000 sequences, “ln(normalized median fluorescence intensity)” has its median near 8.6; the highest 2% begin near 10. The full list was thinned out, with the highest values kept by preference.
# Test system: PfAP2-EXP AP2 domain (GST-tagged)
# Assay: gcPBM binding intensity (ln(normalized median fluorescence intensity)); higher = stronger DNA binding
# Procedure, shortened: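 Binding of GST-tagged P. falciparum DNA-binding domains, expressed in E. coli and used at about 25 μg on average, was carried out for 1 h in 1× PBS containing 1% milk, 0.2 mg/ml BSA, 0.5% salmon testes DNA and 0.03% Triton X-100. The target was an Agilent 4 × 180k array of primer-extended double-stranded 36-bp intergenic genomic probes plus negative controls, read with Alexa488 anti-GST antibody at 488 nm. Binding intensity is the highest Masliner-normalised natural-log median intensity across replicate spots of either probe orientation.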
row,Sequence,gcPBM binding intensity (ln)
1,TATAAACATAAATATACACACAAACATATATGTATT [CACACA_site8324],8.51 ± 0.42
2,AAAAAAAAAAAAGAAACACACACATATATATATATA [CACACA_site8525],10.1 ± 0.31
3,CACATATATACACATACACACACACCCATACACCCA [CACACA_site8505],8.77 ± 0.33
4,AATATATGTAAATGGACACACACATATATATATATA [CACACA_site9220],10 ± 0.28
5,CTTTTCTATTTTTTCGTGCACTATAAATATTTTAAT,9.6 ± 0.23
6,ATTTATGTTATTGTATGTACACAATATAATGTTATT [XGTACX_site5657],8.56 ± 0.32
7,TATACATTATTATTATGTACTTAAATATATATTATA [XGTACX_site5173],8.35 ± 0.34
8,TGTTTTTAAATTTAAATCAAAAAATAAAATAAAATA [GTGCAC_negctrl_site355],8.34 ± 0.48
9,AGGAAAAAAGAAAAAACACACATAAATATATATATA [CACACA_site3085],9.64 ± 0.23
10,TTTCTTTCTTCACATATATATATATATATATTTATA [TGCATGCA_negctrl_site341],8.83 ± 0.3
11,TACAATATAAAATACACACGCACACCGAAAAAAAAA [CACACA_site5865],8.53 ± 0.4
12,CACAGTGATATAAAAACACACATGAATTCTAATTTC [CACACA_site6884],8.3 ± 0.21
13,GGGGGGAGGGTGAATACACACGTAATAATCATAAAC [CACACA_site8502],10.6 ± 0.22
14,TTAACAGTAAAACACAGTACATATATACTTAAAACA [XGTACX_site1930],8.59 ± 0.35
15,ATACATATATATATATGTACATATGTATTTTTTATT [XGTACX_site105],8.63 ± 0.38
16,CATATACATAAACACACACACACATAAATAAATATA [CACACA_site4864],8.68 ± 0.54
17,TTTTTTTTTTTTTTATGTACATATATATATTTTATT [XGTACX_site6915],8.61 ± 0.6
18,ACCTAATTTTTATATTGTACATAATATAATATATAT [XGTACX_site1715],8.66 ± 0.3
19,AAAATACAATTTCTAGCACACAAAATATTATTATAA [CACACA_site9056],8.34 ± 0.37
20,AATATTTTACAATACACATGCAAATAATATTCTAAA [TGCATGCA_site618],8.63 ± 0.39
21,CAAGGAACCGGACACACACACATAAATGTATTTATA [CACACA_site4574],8.46 ± 0.5
22,ATTTCTTCTTTTTTTGTGAAACTGGAATATATATAT [XGTACX_negctrl_site527],9.17 ± 0.057

row,Sequence,gcPBM binding intensity (ln)
1,AGTGAAATTTTAGTCACACAGTTTTATCTTTAAGAA [CACACA_site5202],8.12 ± 0.52
2,TGAATATTTCTATATACACACATATATATATATATA [CACACA_site3451],10.3 ± 0.12
3,CATACATACATACATACATGCATACATACATACATA [TGCATGCA_site218],9.3 ± 0.26
4,GTATGTTTGTTATGCACACAAATGCATCTTATTTCC [CACACA_site2690],8.96 ± 0.28
5,TTGTAATTCATTCAAATATAAAATAAATAAATATGA [CACACA_negctrl_site349],8.28 ± 0.34
6,TTTTATTTTTTATTTGCACACAATATGTAAAAAAAT [CACACA_site2927],8.71 ± 0.16
7,AACATATTTTTAAATACACACACATAAAAAAAAAAA [CACACA_site8279],8.59 ± 0.5
8,TATATATATTATATATGTACATATTATATATATATA [XGTACX_site7300],9.46 ± 0.17
9,TAAAGGAGCCTATGAACACACACATGTACTTATATT [CACACA_site9351],8.56 ± 0.4
10,AAAAAAAACGGACACACACACATAAATATATATAAA [CACACA_site4260],9.02 ± 0.4
11,CATATTCCCCCCCACACACACACACGCATACATACC [CACACA_site7148],11.1 ± 0.19
12,GATTATTTTATAAGTACACACATTTATATATAATAA [CACACA_site2573],8.41 ± 0.33
13,AATGTAAAATATAAATGTACATATATATATATATAT [XGTACX_site5071],10.2 ± 0.24
14,AAATGTTGAAATGATACACACATATAAATATAAATA [CACACA_site7229],8.53 ± 0.42
15,AACATATTTATGATGTGTACCTACATAATAGAATTT [XGTACX_site141],8.38 ± 0.32
16,CGCTCTCTTTAATATTGTACATATATATTATATATA [XGTACX_site7017],8.77 ± 0.35
17,ATAAAATAAAATAAAAGTACATAAATATATATATAT [XGTACX_site6110],9.83 ± 0.28
18,TTTTTATTTATATATATATATATATATTATATATAA [CACACA_negctrl_site1654],8.34 ± 0.36
19,TTTTTTATTAAATATATATAATAATAATAATTTGTA [CACACA_negctrl_site1719],7.9 ± 0.37
20,ATTTTTTTTTTTTTTTTGGGGGGGTATACTTTTAAA [CACACA_negctrl_site1020],11.2 ± 0.18
21,TATATATATTTATAATGTACACATATATGTAAATAT [XGTACX_site3695],8.51 ± 0.2
22,AAAAATGGTGTTAACACACACATATATATATATATA [CACACA_site571],10.2 ± 0.17

row,Sequence,gcPBM binding intensity (ln)
1,ATATATATATATATATGTACATATATTTGTAATGTC [XGTACX_site8074],10.2 ± 0.43
2,TTTTTTAAATGTATTAAAATTATATATATATATATA [GTGCAC_negctrl_site570],10.2 ± 0.25
3,TTTTATGTTCTTAATGCACACTTATAAGTATCTTAT [CACACA_site4895],9.07 ± 0.21
4,CAATTCAATATATATACACACACACTATTAATAATT [CACACA_site9256],8.52 ± 0.41
5,TAGCTCGTTCGGAGCACACACATATAAATAAATATA [CACACA_site7002],8.38 ± 0.52
6,GGTTAGACGAAATATACATGCAATGGAAAATAAGTT [TGCATGCA_site23],9.42 ± 0.24
7,GCATAACCTTTATATTGTACATATACCTTTATTGTT [XGTACX_site6046],9.16 ± 0.45
8,CATATATAAATATATACACACATACATACATACATA [CACACA_site5988],8.73 ± 0.3
9,TATGTATAAAAATAATGTACAAAATATATTATATGT [XGTACX_site2794],8.69 ± 0.33
10,TTTATTAATTTATAGTGTACATATTAATAATATATT [XGTACX_site7949],8.35 ± 0.2
11,GGATAAAATGCTACGAGTACATAAGCATTTTTCCCT [XGTACX_site7796],8.73 ± 0.35
12,GGACAAGTTTTTTACATAAATAAAAAAAATAAAAAA [XGTACX_negctrl_site125],8.44 ± 0.42
13,TTTGTAATAACATATGCATGTTCAAAAAATAAAATA [TGCATGCA_site817],8.4 ± 0.36
14,AATAAAAATAAAAATTGTACACTTTTTTAATATTTA [XGTACX_site892],8.11 ± 0.25
15,TTATAAGATTTATGTACACACATATACTCACCTCTA [CACACA_site729],8.51 ± 0.25
16,AAATATTAAATGGAAAACAAATATATATATCTTAAT [XGTACX_negctrl_site383],8.56 ± 0.38
17,TATCAAAATTGTAATTGTACTTGTAAGTGGATATAT [XGTACX_site5949],8.68 ± 0.3
18,TGAACTTACTTGGACATACACACATATATATATATA [CACACA_site2977],10.2 ± 0.27
19,TTGCCTTAAAAAGGAACACACATGCTTTTTTTAGTT [CACACA_site938],8.37 ± 0.45
20,TTTTATTTATTTTATTGTACATATATAAAACTATGA [XGTACX_site3476],8.57 ± 0.42
21,AATGATTTTAAATGAACATAATTTATATTCATAACA [GTGCAC_negctrl_site256],8.04 ± 0.42
22,TCGTGTTTTAAAAAAATGAAGAAAAGTAAAAAAAAA [XGTACX_negctrl_site23],8.46 ± 0.67

row,Sequence,gcPBM binding intensity (ln)
1,TGTTCTAATTTTAATTGTACATATATACATATATAT [XGTACX_site7290],8.46 ± 0.35
2,TATATATAATTATAAGAACACACATATATATATATA [CACACA_site8786],10.2 ± 0.18
3,TGCTACATTTTATGTACACACATATACAGATATATA [CACACA_site4646],8.42 ± 0.26
4,AGGATAATATACAAAAGTACATAAAACTAAAAAAAC [XGTACX_site605],9.01 ± 0.24
5,ATTTTGCCTGACCCATGTACATATTATTTTTTGCAT [XGTACX_site2258],9.41 ± 0.4
6,ATATATATATATGCATGTACATATATTTGTTATATC [XGTACX_site3197],9.82 ± 0.45
7,CTTTGTAGTTGGTCCACACACATATCTGGAAGAATA [CACACA_site4834],8.54 ± 0.39
8,AAAAAAAAAAAAAGGTGTACATAAGTAAATTCATAT [XGTACX_site4206],8.7 ± 0.54
9,CACAAAAATGTAATCACACATATATATATATATATA [CACACA_site5818],10.1 ± 0.38
10,CACAGACACGGACACACACACACACCCACATATATA [CACACA_site4355],8.73 ± 0.41
11,TTTTTGTTTTTGTTTTGTACTCATACATACTATCAT [XGTACX_site4210],8.99 ± 0.44
12,TATATATATATATATTGTACATATATTATTATATAT [XGTACX_site7447],10.2 ± 0.57
13,TTTTAATGAAAACACACACACACATATATATATATA [CACACA_site5295],10.3 ± 0.11
14,TACACCCACCCACATACACACACATACACATATATA [CACACA_site8503],9.33 ± 0.71
15,TATATATATATATATACACACTTGTGCAGAATATTA [CACACA_site5257],10 ± 0.55
16,CATATTAATATTATGGGTACATATAAATTTACATTC [XGTACX_site687],8.64 ± 0.38
17,ATAATATTAGTAAACACACTCAAATTATATATGATA [CACACA_site5721],8.28 ± 0.59
18,GAAATGTGATAATATACACACACGCATATATATATA [CACACA_site4332],9.86 ± 0.3
19,AGAATAAAAAGGAACACACACACACGCATATAAATA [CACACA_site7659],9.01 ± 0.55
20,TATATATTTATATATGCATGTACATTTTTATTTATT [TGCATGCA_site1048],8.82 ± 0.25
21,ATATATATATATATATGTACATACATACATAGAACT [XGTACX_site2214],10.4 ± 0.3
22,AAACATATAAACATATGTACATATAAACATATATAC [XGTACX_site5026],8.64 ± 0.33
